Reference: publication PMC5700166

Assays:
Test in all cases: protein-binding microarray (PBM); PBM: ~300 nM protein, 6 mM HEPES pH 7.8, 80 mM KCl, 0.5 mM EDTA, 0.5 mM EGTA, 6% glycerol, 35 ng/ul poly-dIdC, 1% milk, 1 h, room temperature; Ap Aiptasia and Nv Nematostella (sea anemones) / Co Capsaspora / Aq Amphimedon (sponge) / Dm Drosophila / Hu human; RHD is the Rel homology domain; high values mean tight binding
Settings in all cases: dsDNA, one strand shown
[1] = molecular target: T1, GST-Ap-NF-kB RHD (Exaiptasia pallida (Aiptasia), UniProt A0A913YAJ5 2-422)
T1 sequence: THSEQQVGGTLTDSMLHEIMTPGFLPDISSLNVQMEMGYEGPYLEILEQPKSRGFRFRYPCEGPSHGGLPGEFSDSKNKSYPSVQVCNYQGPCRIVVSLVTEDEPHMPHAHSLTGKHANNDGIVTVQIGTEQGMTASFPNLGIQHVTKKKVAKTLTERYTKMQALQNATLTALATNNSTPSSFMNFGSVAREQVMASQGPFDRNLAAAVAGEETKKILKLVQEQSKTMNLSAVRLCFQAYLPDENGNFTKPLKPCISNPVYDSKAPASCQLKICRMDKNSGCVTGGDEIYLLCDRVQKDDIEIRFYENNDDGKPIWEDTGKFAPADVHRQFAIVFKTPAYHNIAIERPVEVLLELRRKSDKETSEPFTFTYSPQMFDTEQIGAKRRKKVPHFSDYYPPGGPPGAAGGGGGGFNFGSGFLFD

[2] = molecular target: T2, GST-Nv-NF-kB (Cys allele) (Nematostella vectensis, UniProt E5G601 2-411)
T2 sequence: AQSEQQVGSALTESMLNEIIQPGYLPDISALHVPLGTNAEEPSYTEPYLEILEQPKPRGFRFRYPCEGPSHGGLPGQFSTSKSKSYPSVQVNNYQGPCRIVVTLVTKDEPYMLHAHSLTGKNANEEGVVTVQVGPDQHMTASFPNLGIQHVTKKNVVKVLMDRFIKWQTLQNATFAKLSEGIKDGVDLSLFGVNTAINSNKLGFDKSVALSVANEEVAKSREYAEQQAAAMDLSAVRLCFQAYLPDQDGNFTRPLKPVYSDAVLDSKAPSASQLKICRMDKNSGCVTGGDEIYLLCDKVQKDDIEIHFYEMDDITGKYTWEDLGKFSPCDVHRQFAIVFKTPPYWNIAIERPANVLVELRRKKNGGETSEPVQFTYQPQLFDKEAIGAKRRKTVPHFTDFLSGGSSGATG

[3] = molecular target: T3, GST-Co-NF-kB (Capsaspora owczarzaki, UniProt F1ARL5 200-546)
T3 sequence: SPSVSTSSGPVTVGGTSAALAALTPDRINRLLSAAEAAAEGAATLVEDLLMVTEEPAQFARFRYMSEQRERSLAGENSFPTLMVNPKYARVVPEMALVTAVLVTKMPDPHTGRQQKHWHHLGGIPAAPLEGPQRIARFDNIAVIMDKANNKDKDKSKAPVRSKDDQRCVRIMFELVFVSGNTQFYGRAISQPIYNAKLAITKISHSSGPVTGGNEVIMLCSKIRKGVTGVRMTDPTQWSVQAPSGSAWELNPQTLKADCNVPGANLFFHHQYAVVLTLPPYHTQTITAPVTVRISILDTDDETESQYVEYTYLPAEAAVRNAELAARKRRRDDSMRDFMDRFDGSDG

[4] = molecular target: T4, GST-Dm-Relish (Drosophila melanogaster, UniProt Q94527 99-473)
T4 sequence: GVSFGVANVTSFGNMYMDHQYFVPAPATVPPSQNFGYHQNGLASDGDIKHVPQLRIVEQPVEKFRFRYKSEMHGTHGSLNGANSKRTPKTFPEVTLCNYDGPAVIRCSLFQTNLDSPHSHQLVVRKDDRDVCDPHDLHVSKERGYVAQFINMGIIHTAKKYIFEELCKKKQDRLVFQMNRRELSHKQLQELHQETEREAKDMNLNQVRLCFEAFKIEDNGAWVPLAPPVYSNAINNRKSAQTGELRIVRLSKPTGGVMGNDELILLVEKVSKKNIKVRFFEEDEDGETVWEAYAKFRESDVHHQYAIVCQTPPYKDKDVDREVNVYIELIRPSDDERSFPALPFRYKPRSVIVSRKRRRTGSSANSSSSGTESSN

[5] = molecular target: T5, GST-Aq-NF-kB (Amphimedon queenslandica, UniProt A9Y5G7 2-389)
T5 sequence: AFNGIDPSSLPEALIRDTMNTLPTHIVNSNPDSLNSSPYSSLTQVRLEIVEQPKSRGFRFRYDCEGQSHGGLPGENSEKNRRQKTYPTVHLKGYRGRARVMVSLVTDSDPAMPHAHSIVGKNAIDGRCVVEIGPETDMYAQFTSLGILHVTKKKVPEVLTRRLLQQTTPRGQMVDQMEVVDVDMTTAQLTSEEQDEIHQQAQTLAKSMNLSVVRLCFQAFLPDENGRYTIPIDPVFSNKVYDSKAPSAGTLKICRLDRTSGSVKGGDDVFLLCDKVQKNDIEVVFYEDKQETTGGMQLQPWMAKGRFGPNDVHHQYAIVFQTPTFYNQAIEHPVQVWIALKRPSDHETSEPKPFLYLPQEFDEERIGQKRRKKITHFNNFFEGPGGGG

Sequence	binding signal [1] [z-score]	binding signal [2] [z-score]	binding signal [3] [z-score]	binding signal [4] [z-score]	binding signal [5] [z-score]
CCGATTAACATCAGGGGTTACCCTGATGTTAATCGGGTCTTGATTCGCTTGACGCTGCTG	6.28	5.58	4.23	8.84	7.71
CCGATTAACATCAGGGGACTATATGATGTTAATCGGGTCTTGATTCGCTTGACGCTGCTG	5.4	4.97	2.59	2.85	4.61
CCGATTAACATCAGGAATACCCATGATGTTAATCGGGTCTTGATTCGCTTGACGCTGCTG	4.37	4.62	1.39	4.16	4.54
CCGATTAACATCAAGTATTTCCCTGATGTTAATCGGGTCTTGATTCGCTTGACGCTGCTG	3.79	5.18	4.22	5.66	5.42
CCGATTAACATCAGGGAAAACACTGATGTTAATCGGGTCTTGATTCGCTTGACGCTGCTG	3.49	4.89	4.18	5.1	6.06
CCGATTAACATCACTTGGGAAACTGATGTTAATCGGGTCTTGATTCGCTTGACGCTGCTG	1.38	2.05	2.44	1.01	1.18
CCGATTAACATCAAAATCTTCCCTGATGTTAATCGGGTCTTGATTCGCTTGACGCTGCTG	5.74	5.94	4.16	1.48	5.28
CCGATTAACATCAAGGGAATCCCTGATGTTAATCGGGTCTTGATTCGCTTGACGCTGCTG	6.73	6.1	2.83	9.2	6.63
CCGATTAACATCAGGGAATGCACTGATGTTAATCGGGTCTTGATTCGCTTGACGCTGCTG	1.84	3.18	1.11	5.07	4.84
CCGATTAACATCAGGGGGGCACCTGATGTTAATCGGGTCTTGATTCGCTTGACGCTGCTG	4.84	3.13	3.02	3.62	4.5
CCGATTAACATCAGGGAACGCCCTGATGTTAATCGGGTCTTGATTCGCTTGACGCTGCTG	2.68	2.74	1.21	4.32	5.25
CCGATTAACATCAGGGGGTAAAATGATGTTAATCGGGTCTTGATTCGCTTGACGCTGCTG	4.43	4.2	8.57	3.24	4.16
CCGATTAACATCACGGGAAACTCTGATGTTAATCGGGTCTTGATTCGCTTGACGCTGCTG	3.67	4.12	4.3	1.55	4.35
CCGATTAACATCAGGGGTTACACTGATGTTAATCGGGTCTTGATTCGCTTGACGCTGCTG	2.67	1.04	2.66	2	2.36
CCGATTAACATCAGGGGGAAGCATGATGTTAATCGGGTCTTGATTCGCTTGACGCTGCTG	4.43	5.1	7.73	3.21	4.01
CCGATTAACATCAGGGAGTTCCATGATGTTAATCGGGTCTTGATTCGCTTGACGCTGCTG	2.73	3.31		4.43	4.38

Sequence	binding signal [1] [z-score]	binding signal [2] [z-score]	binding signal [3] [z-score]	binding signal [4] [z-score]	binding signal [5] [z-score]
CCGATTAACATCAGGAACATCCCTGATGTTAATCGGGTCTTGATTCGCTTGACGCTGCTG	1.46	1.39		1.9	4.06
CCGATTAACATCAGGGGCTGTACTGATGTTAATCGGGTCTTGATTCGCTTGACGCTGCTG	2.83	3.09		3.56	4.35
CCGATTAACATCAGAAAAAACCCTGATGTTAATCGGGTCTTGATTCGCTTGACGCTGCTG	3.95	4.93		6.15	6.47
CCGATTAACATCAAGGAATTACCTGATGTTAATCGGGTCTTGATTCGCTTGACGCTGCTG	1.08	2.06		5.14	3.3
CCGATTAACATCAGGGATTCTCATGATGTTAATCGGGTCTTGATTCGCTTGACGCTGCTG	2.96	1.8		2.59	2.67
CCGATTAACATCAGGACTTTACCTGATGTTAATCGGGTCTTGATTCGCTTGACGCTGCTG	1.18	3.27		5.92	4.69
CCGATTAACATCAGGAAAATACCTGATGTTAATCGGGTCTTGATTCGCTTGACGCTGCTG	1.22	2.3		4.66	4.29
CCGATTAACATCAGGGATTTTGATGATGTTAATCGGGTCTTGATTCGCTTGACGCTGCTG	3.17	2.95		4.91	2.87
CCGATTAACATCATGAAGACCCCTGATGTTAATCGGGTCTTGATTCGCTTGACGCTGCTG	2.6	1.18		1.35	2.25
CCGATTAACATCAGGAGAATCCCTGATGTTAATCGGGTCTTGATTCGCTTGACGCTGCTG	2.6	3.24		4.39	5.52
CCGATTAACATCAACAAAGTCCCTGATGTTAATCGGGTCTTGATTCGCTTGACGCTGCTG	4.89	5.37		5.26	4.25
CCGATTAACATCAAAAAATACCATGATGTTAATCGGGTCTTGATTCGCTTGACGCTGCTG	1.11	1.58		4.53	2.23
CCGATTAACATCAGGGATTCCAATGATGTTAATCGGGTCTTGATTCGCTTGACGCTGCTG	1.68	1		5.16	1.78
CCGATTAACATCAGGGGTTCCACTGATGTTAATCGGGTCTTGATTCGCTTGACGCTGCTG	2.77	2.46		5.79	3.97
CCGATTAACATCAGGAGGCCCCCTGATGTTAATCGGGTCTTGATTCGCTTGACGCTGCTG	4.97	2.51		2.71	5.1
